The text below walks through data of PubChem BioAssay (EPA / NIEHS).

SMILES strings stand for the structures. Records with an inconclusive call do not appear. Calls of active or inactive are those of the source. The calls were made as follows, unless noted: active = hit-call score of the fitted dose curve at least 0.9, where 1 is the maximum; inconclusive = response in the unintended direction; inactive = score below 0.9.

Assay [1] in a line: ATG_CMV_CIS: Attagene CIS-FACTORIAL HepG2 Assay for human CMV (Internal Marker) (AID 2282928; active = hit-call score of the fitted dose curve at least 0.9, where 1 is the maximum; inactive = score below 0.9;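 also: endpoint acts as a background internal control marker rather than a target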). The following applies: HepG2 CMV promoter reporter, transcription factor profiling; actives raise or lower the signal. An outline of the steps:
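CMV internal-marker background readout in transiently transfected HepG2 cells bearing cis-regulated reporter units. Reporter mRNA is measured 24 h after dosing by RT-PCR and capillary electrophoresis, with bidirectional fitting against DMSO.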

Assay [2] can be described thus: ATG_Ets_CIS: Attagene CIS-FACTORIAL HepG2 Assay for human Erythroblast Transformation Specific (ETS) (AID 2282941; active = hit-call score of the fitted dose curve at least 0.9, where 1 is the maximum; inactive = score below 0.9). To be noted: HepG2 ETS cis-reporter transcription, actives raise or lower the signal. An outline of the steps: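 HepG2 cells transfected with multiple cis-regulated reporter units measuring endogenous ETS-driven transcription, 24 h after dosing. Reporter mRNA quantified by RT-PCR with capillary electrophoresis; bidirectional fit relative to DMSO.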

Assay [3] can be described thus: ATG_FoxO_CIS: Attagene CIS-FACTORIAL HepG2 Assay for human Forkhead box O (FoxO) (AID 2282943; active = hit-call score of the fitted dose curve at least 0.9, where 1 is the maximum; inactive = score below 0.9). The following applies: HepG2 Attagene cis-reporter, FoxO element, mRNA; actives raise or lower the signal. An outline of the steps: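 Values reflect reporter mRNA induction or loss in HepG2 cells 24 h post-dosing, fitted bidirectionally with DMSO as negative control and baseline. Detection used RT-PCR and fluorescence capillary electrophoresis.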

The target of assay [4] is Oxysterols receptor LXR-beta (Homo sapiens) (UniProt P55055). The experiment in a line: ATG_LXRb_TRANS: Attagene TRANS-FACTORIAL HepG2 Assay for human Liver X Receptor beta (LXRb) (AID 2282981). The following applies: HepG2 Attagene TRANS GAL4-LXRb reporter, mRNA. The method, boiled down: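 In this TRANS format, exogenous chimeric NR-Gal4 protein activity, not endogenous factors, drives reporter expression in transfected human HepG2 cells. Exposure lasted 24 h; reporter mRNA was read by fluorescent capillary electrophoresis.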

Assay [5] concerns the target Hepatocyte nuclear factor 4-alpha (Homo sapiens) (UniProt P41235). In words: ATG_HNF4a_TRANS: Attagene TRANS-FACTORIAL HepG2 Assay for human Hepatocyte Nuclear Factor 4 alpha (HNF4a) (AID 2282982). To be noted: HepG2 HNF4a transactivation reporter, mRNA readout. An outline of the steps: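 Cells used were human HepG2, transiently carrying GAL4-UAS reporter units read out against exogenous NR-GAL4 chimeras. Reporter transcript levels after 24 h dosing were quantified by fluorescent RT-PCR and capillary electrophoresis.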

The nature of assay [6]: ATG_M_32_TRANS: Attagene TRANS-FACTORIAL HepG2 Assay for M32 Transcription Factor (Internal Marker) (AID 2282984).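 Also: transcript level of a background control reporter unit measured by RT-PCR and capillary electrophoresis.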 The following applies: HepG2 Attagene TRANS M32 internal marker reporter. An outline of the steps:
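Human hepatoma HepG2, transient MRTU transfection, 24 h treatment. RNA → RT-PCR → fluorescent primer extension → HpaI digest (2 h, 37 C) → CE. Positive-direction fit vs DMSO.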

Assay [7] concerns the target Nuclear receptor subfamily 4 group A member 2 (Homo sapiens) (UniProt P43354). The experiment in a line: ATG_NURR1_TRANS: Attagene TRANS-FACTORIAL HepG2 Assay for human Nuclear Receptor Related Protein 1 (NURR1) (AID 2282985). To be noted: HepG2 Attagene TRANS reporter, mRNA readout. The method, boiled down:
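After 24 h chemical dosing, total RNA from transiently transfected HepG2 cells was reverse-transcribed and reporter cDNA PCR-amplified, FAM-labelled and analysed by capillary electrophoresis. Activity fitted in positive direction, DMSO as negative control.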

Assay [8] concerns the target human Peroxisome Proliferator-activated Receptor alpha (PPARa), PPARA (gene 5465) (UniProt Q07869). The experiment in a line: ATG_PPARa_TRANS: Attagene TRANS-FACTORIAL HepG2 Assay for human Peroxisome Proliferator-activated Receptor alpha (PPARa) (AID 2283001).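 As to AC50: potency for gain of reporter signal over DMSO so agonist or activator.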 An outline of the steps:
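Gain-of-signal endpoint: reporter mRNA induction relative to DMSO, detected by fluorescent RT-PCR and capillary electrophoresis. HepG2 cells transiently carried GAL4-UAS-driven reporter units plus NR-Gal4 fusion; exposure lasted 24 h.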

Assay [9] deals with Retinoic acid receptor RXR-alpha (Homo sapiens) (UniProt P19793). In words: ATG_RXRa_TRANS: Attagene TRANS-FACTORIAL HepG2 Assay for human Retinoid X Receptor alpha (RXRa) (AID 2283012). The method, boiled down:
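Transient transfection of human HepG2 with multiple GAL4-UAS reporter constructs; 24 h compound exposure; total RNA isolated, reverse-transcribed, PCR-amplified, 6-FAM labelled, HpaI-cut, resolved by capillary electrophoresis. Positive-direction fit versus DMSO.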

In assay [10] the target is human Thyroid Receptor alpha (THRa1), THRA (gene 7067) (UniProt P10827). The experiment in a line: ATG_THRa1_TRANS: Attagene TRANS-FACTORIAL HepG2 Assay for human Thyroid Receptor alpha (THRa1) (AID 2283014). The method, boiled down: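 Reporter transcript induction, read by capillary electrophoresis of 6-FAM-labelled RT-PCR products, reflects activity of a transfected THRa1-Gal4 fusion in HepG2 liver cells. Cells were dosed for 24 h; activity was fitted in the positive direction against DMSO.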

Assay [11] has as its target Cellular tumor antigen p53 (Homo sapiens) (UniProt P04637). The experiment in a line: TOX21_p53_BLA_p2_ratio: Tox21 HCT-116 p53 Agonism Beta-lactamase Assay, Ratio, Phase 2 (AID 2283592). An outline of the steps:
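HCT116 p53-bla; 4000 cells/well; 5 h pre-incubation; cpd in DMSO, 217-fold dilution; 16 h 37C/5% CO2; CCF4-AM 2 h RT; Ex 405, Em 460/530 ratio; DMSO = baseline; positive fitting direction.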

Assay [12] is described as follows: ATG_AP_1_CIS: Attagene CIS-FACTORIAL HepG2 Assay for human Activator Protein 1 (AP-1) (AID 2282931; active = hit-call score of the fitted dose curve at least 0.9, where 1 is the maximum; inactive = score below 0.9). The following applies: HepG2 Attagene cis-factorial AP-1 reporter mRNA; actives raise or lower the signal. An outline of the steps: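 We transfected HepG2 cells transiently with a set of cis-regulated reporter transcription units, dosed them for 24 h, and quantified reporter mRNA via RT-PCR and capillary electrophoresis, scoring gain or loss of signal relative to DMSO.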

Assay [13] addresses Hepatocyte nuclear factor 3-beta (Homo sapiens) (UniProt Q9Y261). In words: ATG_FoxA2_CIS: Attagene CIS-FACTORIAL HepG2 Assay for human Forkhead box A2 (FOXA2) (AID 2282942; active = hit-call score of the fitted dose curve at least 0.9, where 1 is the maximum; inactive = score below 0.9). To be noted: HepG2 cis-reporter transcription factor activity, 24 h; actives raise or lower the signal. An outline of the steps:
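Multiplexed cis-element reporter assay in transiently transfected HepG2. Twenty-four hours post-dosing, RNA was reverse-transcribed, amplified, FAM-labelled, HpaI-digested and separated by CE. Activity gain or loss relative to DMSO.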

In assay [14] the target is Paired box protein Pax-6 (Homo sapiens) (UniProt P26367). The experiment in a line: ATG_Pax6_CIS: Attagene CIS-FACTORIAL HepG2 Assay for human Paired Box 6 (PAX6) (AID 2282956; active = hit-call score of the fitted dose curve at least 0.9, where 1 is the maximum; inactive = score below 0.9). To be noted: HepG2 CIS-FACTORIAL PAX6 reporter transcription, RNA readout; actives raise or lower the signal. The method, boiled down: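 HepG2 cells transiently transfected with cis-promoter-driven multiplexed reporter units sensing endogenous transcription factor activity; 24 h chemical exposure. Reporter mRNA quantified by RT-PCR, 6-FAM labelling, HpaI digestion and capillary electrophoresis; bidirectional fit versus DMSO baseline.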

Assay [15] can be described thus: ATG_PPRE_CIS: Attagene CIS-FACTORIAL HepG2 Assay for human Peroxisome Proliferator-activated Response Element (PPRE) (AID 2282958; active = hit-call score of the fitted dose curve at least 0.9, where 1 is the maximum; inactive = score below 0.9). To be noted: HepG2 PPRE cis-element reporter, Attagene transcription factor profiling; actives raise or lower the signal. An outline of the steps: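 DMSO served as negative control and baseline for bidirectional curve fitting. Signal came from PPRE-regulated reporter mRNA in HepG2 cells, measured 24 h post-dosing by RT-PCR, 6-FAM primer extension and capillary electrophoresis.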

The nature of assay [16]: ATG_SREBP_CIS: Attagene CIS-FACTORIAL HepG2 Assay for human Sterol Regulatory Element Binding (SREBP) (AID 2282962; active = hit-call score of the fitted dose curve at least 0.9, where 1 is the maximum; inactive = score below 0.9). To be noted: HepG2 Attagene cis-factorial SREBP reporter, mRNA; actives raise or lower the signal. The method, boiled down:
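HepG2 cells transiently transfected with multiplexed cis-promoter reporter units sensing endogenous transcription factors; reporter mRNA measured 24 h after dosing by RT-PCR, 6-FAM labeling, HpaI digestion and capillary electrophoresis. Bidirectional fit versus DMSO.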

Assay [17] deals with Cellular tumor antigen p53 (Homo sapiens) (UniProt P04637). The experiment in a line: TOX21_p53_BLA_p5_ratio: Tox21 HCT-116 p53 Agonism Beta-lactamase Assay, Ratio, Phase 5 (AID 2283599). The method, boiled down: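 HCT-116 cells carrying a p53-inducible beta-lactamase reporter were seeded at 4000 cells/well and dosed after 5 h with compound in DMSO (217-fold dilution). After 16 h at 37C, CCF4-AM substrate was added for 2 h, and the 460/530 nm emission ratio was scored as gain-of-signal versus DMSO.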

The nature of assay [18]: TOX21_p53_BLA_p5_viability: Viability Assessment in the Tox21 HCT-116 p53 Agonism Beta-lactamase Assay, Phase 5 (AID 2283600). The method, boiled down:
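4000 cells/well; 5 h pre-incubation; DMSO compounds pin-transferred, 217-fold dilution; 16 h, 37C/5% CO2; CCF4-AM 2 h RT; CellTiter-Glo 30 min RT; luminescence.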

A short description of assay [19]: ATG_GATA_CIS: Attagene CIS-FACTORIAL HepG2 Assay for human GATA Binding Protein (AID 2282944; active = hit-call score of the fitted dose curve at least 0.9, where 1 is the maximum; inactive = score below 0.9). The following applies: HepG2 GATA cis-element reporter, Attagene multiplex mRNA; actives raise or lower the signal. The method, boiled down: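 HepG2 cells transiently transfected with multiplexed cis-element reporter units reflecting endogenous transcription factor activity; reporter mRNA measured after 24 h dosing by RT-PCR, 6-FAM labeling, HpaI digestion and capillary electrophoresis. Bidirectional fitting versus DMSO baseline.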

Assay [20] can be described thus: ATG_M_06_TRANS: Attagene TRANS-FACTORIAL HepG2 Assay for M06 Transcription Factor (Internal Marker) (AID 2282983). The following applies: HepG2 Attagene TRANS M06 internal marker reporter. An outline of the steps: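 Transfect HepG2 with MRTUs → dose compounds 24 h → isolate RNA, oligo(dT) RT → PCR with reporter primers → 6-FAM primer extension → HpaI digest → CE fragment analysis. Positive direction vs DMSO.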

Retinoic acid receptor RXR-alpha (Homo sapiens), sequence (P19793 whole entry, looked up, the tested form may be a part): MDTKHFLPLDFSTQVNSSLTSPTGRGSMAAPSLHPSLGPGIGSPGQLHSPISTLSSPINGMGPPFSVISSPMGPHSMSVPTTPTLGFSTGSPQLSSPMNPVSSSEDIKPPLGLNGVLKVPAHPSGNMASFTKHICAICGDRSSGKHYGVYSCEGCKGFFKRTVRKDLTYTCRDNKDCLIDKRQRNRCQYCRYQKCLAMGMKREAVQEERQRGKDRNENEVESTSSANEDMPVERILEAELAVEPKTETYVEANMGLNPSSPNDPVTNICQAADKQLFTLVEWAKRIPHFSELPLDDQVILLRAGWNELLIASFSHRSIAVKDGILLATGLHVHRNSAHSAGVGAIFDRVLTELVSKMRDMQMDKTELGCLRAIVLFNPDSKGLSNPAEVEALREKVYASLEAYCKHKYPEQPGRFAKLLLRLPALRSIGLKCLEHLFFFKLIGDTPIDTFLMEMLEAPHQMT
Nuclear receptor subfamily 4 group A member 2 (Homo sapiens), sequence (P43354 whole entry, looked up): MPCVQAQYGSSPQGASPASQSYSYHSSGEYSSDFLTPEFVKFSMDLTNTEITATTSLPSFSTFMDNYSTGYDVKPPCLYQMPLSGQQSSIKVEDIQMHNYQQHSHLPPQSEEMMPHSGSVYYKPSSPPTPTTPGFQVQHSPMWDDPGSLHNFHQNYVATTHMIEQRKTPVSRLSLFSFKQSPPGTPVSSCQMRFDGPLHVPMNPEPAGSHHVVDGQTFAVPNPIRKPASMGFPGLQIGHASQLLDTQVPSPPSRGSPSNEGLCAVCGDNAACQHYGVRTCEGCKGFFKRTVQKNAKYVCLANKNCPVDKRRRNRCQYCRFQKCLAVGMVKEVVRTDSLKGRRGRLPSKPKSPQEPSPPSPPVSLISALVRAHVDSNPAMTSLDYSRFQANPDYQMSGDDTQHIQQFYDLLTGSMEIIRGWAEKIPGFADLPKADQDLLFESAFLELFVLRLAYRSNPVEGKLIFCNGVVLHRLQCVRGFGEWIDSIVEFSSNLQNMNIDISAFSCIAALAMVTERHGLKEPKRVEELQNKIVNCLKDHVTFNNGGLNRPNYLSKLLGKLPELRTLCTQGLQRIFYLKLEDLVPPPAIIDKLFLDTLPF
human Thyroid Receptor alpha (THRa1), THRA (gene 7067), sequence (P10827 whole entry, looked up, the tested form may be a part): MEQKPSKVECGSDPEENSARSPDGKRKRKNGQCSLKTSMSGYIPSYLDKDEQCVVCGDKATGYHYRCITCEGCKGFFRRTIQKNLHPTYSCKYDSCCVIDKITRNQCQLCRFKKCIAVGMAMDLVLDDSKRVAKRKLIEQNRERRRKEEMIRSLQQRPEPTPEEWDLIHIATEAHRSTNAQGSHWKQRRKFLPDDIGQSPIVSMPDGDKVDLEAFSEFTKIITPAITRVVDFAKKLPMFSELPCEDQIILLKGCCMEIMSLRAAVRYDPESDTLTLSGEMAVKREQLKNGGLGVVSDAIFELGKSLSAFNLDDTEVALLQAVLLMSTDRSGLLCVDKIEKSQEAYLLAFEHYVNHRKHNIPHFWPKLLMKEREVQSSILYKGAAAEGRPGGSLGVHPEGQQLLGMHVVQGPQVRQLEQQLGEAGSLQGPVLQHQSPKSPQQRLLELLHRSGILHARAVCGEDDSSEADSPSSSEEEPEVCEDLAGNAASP
Cellular tumor antigen p53 (Homo sapiens), sequence (P04637 whole entry, looked up): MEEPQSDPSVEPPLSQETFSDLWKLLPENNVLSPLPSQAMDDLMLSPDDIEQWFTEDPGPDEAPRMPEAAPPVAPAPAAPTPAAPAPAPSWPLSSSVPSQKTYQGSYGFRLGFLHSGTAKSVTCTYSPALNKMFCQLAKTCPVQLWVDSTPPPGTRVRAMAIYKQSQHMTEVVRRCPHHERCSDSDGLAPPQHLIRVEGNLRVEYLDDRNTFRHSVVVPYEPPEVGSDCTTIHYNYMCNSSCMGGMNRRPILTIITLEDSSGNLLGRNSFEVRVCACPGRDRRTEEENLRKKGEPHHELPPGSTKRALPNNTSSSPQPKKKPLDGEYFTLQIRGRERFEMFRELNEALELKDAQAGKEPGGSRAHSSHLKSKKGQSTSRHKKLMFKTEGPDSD
Hepatocyte nuclear factor 3-beta (Homo sapiens), sequence (Q9Y261 whole entry, looked up): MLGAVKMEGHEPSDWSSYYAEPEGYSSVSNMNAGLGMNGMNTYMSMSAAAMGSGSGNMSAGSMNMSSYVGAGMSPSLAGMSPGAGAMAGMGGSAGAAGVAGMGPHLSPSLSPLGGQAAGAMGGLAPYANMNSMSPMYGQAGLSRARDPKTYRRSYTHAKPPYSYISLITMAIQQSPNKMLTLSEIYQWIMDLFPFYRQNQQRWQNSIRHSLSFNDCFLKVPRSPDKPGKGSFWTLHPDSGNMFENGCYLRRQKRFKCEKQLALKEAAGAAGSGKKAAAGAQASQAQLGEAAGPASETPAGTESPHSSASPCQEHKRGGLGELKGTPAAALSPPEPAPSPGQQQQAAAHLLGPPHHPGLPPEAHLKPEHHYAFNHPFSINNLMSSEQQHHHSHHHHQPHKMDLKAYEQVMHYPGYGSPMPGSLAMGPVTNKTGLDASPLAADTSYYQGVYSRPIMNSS
Hepatocyte nuclear factor 4-alpha (Homo sapiens), sequence (P41235 whole entry, looked up, the tested form may be a part): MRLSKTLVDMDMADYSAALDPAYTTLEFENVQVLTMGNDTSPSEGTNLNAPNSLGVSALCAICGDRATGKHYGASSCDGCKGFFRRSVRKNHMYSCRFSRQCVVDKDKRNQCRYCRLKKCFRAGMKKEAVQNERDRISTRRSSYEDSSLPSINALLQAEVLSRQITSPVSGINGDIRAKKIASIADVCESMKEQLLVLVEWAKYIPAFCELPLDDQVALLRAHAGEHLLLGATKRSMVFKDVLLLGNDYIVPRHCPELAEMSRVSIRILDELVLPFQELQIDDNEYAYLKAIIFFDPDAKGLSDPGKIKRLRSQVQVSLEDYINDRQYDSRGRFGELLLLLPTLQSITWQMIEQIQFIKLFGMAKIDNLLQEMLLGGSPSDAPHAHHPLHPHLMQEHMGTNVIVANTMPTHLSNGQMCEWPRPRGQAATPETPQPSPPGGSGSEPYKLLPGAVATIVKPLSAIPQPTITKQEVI
Oxysterols receptor LXR-beta (Homo sapiens), sequence (P55055 whole entry, looked up, the tested form may be a part): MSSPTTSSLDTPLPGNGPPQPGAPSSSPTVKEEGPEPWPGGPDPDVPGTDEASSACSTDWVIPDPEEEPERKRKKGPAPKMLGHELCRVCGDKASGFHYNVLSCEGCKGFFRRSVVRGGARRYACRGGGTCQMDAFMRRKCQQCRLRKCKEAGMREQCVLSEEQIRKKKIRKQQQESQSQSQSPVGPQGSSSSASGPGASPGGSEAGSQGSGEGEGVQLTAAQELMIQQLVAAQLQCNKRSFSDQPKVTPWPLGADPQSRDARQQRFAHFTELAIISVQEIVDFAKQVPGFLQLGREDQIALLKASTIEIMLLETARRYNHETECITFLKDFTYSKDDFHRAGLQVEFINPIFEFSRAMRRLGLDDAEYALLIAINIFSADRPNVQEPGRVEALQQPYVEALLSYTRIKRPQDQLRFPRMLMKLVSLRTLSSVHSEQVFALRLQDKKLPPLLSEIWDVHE
Paired box protein Pax-6 (Homo sapiens), sequence (P26367 whole entry, looked up): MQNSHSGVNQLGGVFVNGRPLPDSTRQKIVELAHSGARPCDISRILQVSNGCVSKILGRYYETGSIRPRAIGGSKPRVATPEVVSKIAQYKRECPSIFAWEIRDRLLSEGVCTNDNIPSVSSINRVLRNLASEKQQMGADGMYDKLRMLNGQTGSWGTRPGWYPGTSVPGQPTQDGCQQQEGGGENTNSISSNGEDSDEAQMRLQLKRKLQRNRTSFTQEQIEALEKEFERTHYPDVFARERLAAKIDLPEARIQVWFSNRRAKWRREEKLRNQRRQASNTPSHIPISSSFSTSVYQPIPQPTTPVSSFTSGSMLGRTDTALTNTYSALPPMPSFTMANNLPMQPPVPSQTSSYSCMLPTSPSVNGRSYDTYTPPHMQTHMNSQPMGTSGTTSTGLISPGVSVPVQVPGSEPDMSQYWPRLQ
human Peroxisome Proliferator-activated Receptor alpha (PPARa), PPARA (gene 5465), sequence (Q07869 whole entry, looked up, the tested form may be a part): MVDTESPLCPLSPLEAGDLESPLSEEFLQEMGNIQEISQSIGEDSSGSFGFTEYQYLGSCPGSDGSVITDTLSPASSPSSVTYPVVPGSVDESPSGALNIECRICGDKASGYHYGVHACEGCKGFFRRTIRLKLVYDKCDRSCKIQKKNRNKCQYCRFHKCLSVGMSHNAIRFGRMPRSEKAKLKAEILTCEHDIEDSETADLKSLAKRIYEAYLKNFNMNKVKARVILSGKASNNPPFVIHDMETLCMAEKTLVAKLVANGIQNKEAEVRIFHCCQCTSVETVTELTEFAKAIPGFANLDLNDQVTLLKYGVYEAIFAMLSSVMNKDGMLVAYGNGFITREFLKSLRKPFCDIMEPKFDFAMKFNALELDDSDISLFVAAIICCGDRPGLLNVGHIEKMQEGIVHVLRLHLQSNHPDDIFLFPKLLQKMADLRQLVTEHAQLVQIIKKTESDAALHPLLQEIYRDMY

Consider `O=P(O)(Oc1ccccc1)Oc1ccccc1`, for which the call in [1], in assay [2], in assay [3], in assay [4], in assay [5] and in assay [6] was inactive. The result in assay [7], in [8], in assay [9], in assay [10] and in [11] was inactive.
As a reminder, the AC50 is the concentration giving half of the maximal activity seen. As for `N#Cc1cc(I)c(O)c(I)c1`, the compound was called inactive in assay [1], in assay [13], in assay [3], in assay [14], in assay [16] and in assay [4]. In addition, the compound was classed as inactive in assay [5], in assay [9], in [10] and in assay [18]. Besides, the AC50 in [12] was 100 µM (active); in assay [15], 29.1 µM (active); in assay [8], 8.29 µM (active); in assay [11], 9.91 µM (active); in assay [17], 55.8 µM (active).
On to `CCC(C)(C)O`, for which the compound was called inactive in assay [12], in [13], in assay [3], in [19], in [14] and in assay [15]. The outcome in assay [16], in assay [5], in [20], in assay [6] and in assay [7] was inactive.
For the compound `CCN(CC)C(=S)S`, the concentration at half-maximal activity (AC50) in assay [1] was 100 µM (active). The outcome in [2], in assay [13], in assay [3], in assay [14], in [16] and in [4] was inactive. For the same compound, the outcome in [20], in [6], in [7], in [9] and in [10] was inactive.
On to `C[N+](=O)[O-]`, for which the compound was called inactive in assay [19], in [14], in [15], in assay [16], in assay [4] and in [5]. Moreover, the call in [20], in [8], in assay [9], in assay [10] and in assay [18] was inactive.
